Assay results as given in PubChem BioAssay AID693 (University of Pittsburgh Molecular Library Screening Center, 2007).
Hit rate of the full screen: of about 97,000 compounds, about 130 (0.13%) were called active. The entries come from a sample that favours actives as a whole. Values without a mark were called inactive. Cut-off read from the data, not from the text of the source: active = inhibition above about 34% (passing the limit was not always enough); inactive = the rest.

Biological target: Serine/threonine-protein kinase PLK1 (Homo sapiens) (UniProt P53350)
Experiment: Plk1 polo box domain binding inhibitors, primary screen, biochemical, fluorescence polarization (AID 693)
Details: Plk1 PBD phosphopeptide binding, hits give high values,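 tested at about 20 µM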

Chain of Serine/threonine-protein kinase PLK1 (Homo sapiens) (P53350 whole entry, looked up, the tested form may be a part): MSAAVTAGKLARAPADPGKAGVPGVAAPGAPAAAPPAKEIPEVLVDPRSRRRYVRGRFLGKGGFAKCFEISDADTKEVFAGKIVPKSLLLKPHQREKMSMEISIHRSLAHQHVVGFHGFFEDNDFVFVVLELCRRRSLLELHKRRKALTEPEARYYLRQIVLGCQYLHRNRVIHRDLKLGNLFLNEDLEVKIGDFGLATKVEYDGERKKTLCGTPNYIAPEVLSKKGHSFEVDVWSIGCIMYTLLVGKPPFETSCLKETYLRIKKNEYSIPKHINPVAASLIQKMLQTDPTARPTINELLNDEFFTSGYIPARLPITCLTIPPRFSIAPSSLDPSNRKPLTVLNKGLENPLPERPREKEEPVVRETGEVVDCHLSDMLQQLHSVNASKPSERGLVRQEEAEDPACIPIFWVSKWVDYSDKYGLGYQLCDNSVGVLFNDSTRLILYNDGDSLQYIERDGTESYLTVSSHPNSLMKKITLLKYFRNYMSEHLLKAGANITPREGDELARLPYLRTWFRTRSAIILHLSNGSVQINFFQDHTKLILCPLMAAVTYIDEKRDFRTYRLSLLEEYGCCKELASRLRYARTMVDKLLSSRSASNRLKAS

| Compound | inhibition |
| --- | --- |
| CCCCOc1ccc(N(CC(=O)NCC2CCCO2)C(=O)CCC(=O)Nc2cc(C)ccn2)cc1 (stereo not given) | -5.72% |
| COc1ccc(NC(=O)Cn2c(=O)n(Cc3ccco3)c(=O)c3ccccc32)cc1 | 10.4% |
| CC1(C)Cc2cccc(OCC(N)=O)c2O1 | 0.26% |
| CC(C)(C)NC(=O)Cn1cnc([N+](=O)[O-])n1 | -13.3% |
| Cc1ccc(C2NC(=S)NC3=C2N2CCC3CC2)cc1 (stereo not given) | 3.93% |
| COc1ccc(CCNC(=S)NC(=O)/C=C/c2ccc(C)cc2)cc1OC | -11.8% |
| COCc1cc(C)nc2sc(C(=O)NC3CCCCC3)c(N)c12 | -36.6% |
| COc1cccc(N2CCN(C(=O)Nc3ccc4c(c3)NC(=O)CO4)CC2)c1 | 16.5% |
| Cc1ccc(NC(=O)Nc2ccc3oc(C)nc3c2)cc1 | 8.59% |
| Cc1nnc(SCC(=O)N/N=C/c2cn(-c3ccccc3)nc2-c2ccc(F)cc2)n1-c1ccccc1 | -7.66% |
| COCCCNCC(=O)Nc1sc(C)c(C)c1C(=O)OC | -27.8% |
| COC(=O)c1ccc(Cc2ccccc2)o1 | -14.5% |
| COc1ccc(CN(CC(=O)NC2CCCC2)C(=O)CCC(=O)Nc2cc(C)on2)cc1 | 4.15% |
| C/C(=N\NC(=O)c1ccccc1C)c1ccc(N2CCOCC2)cc1 | -3.42% |
| Cc1cnc(NC(=O)C2CCCC2)s1 | -23.2% |
| Oc1ccc2ccc3cccc[n+]3c2c1 | 61.2% (active) |
| O=S(=O)(NCC1OCCc2ccccc21)c1ccccc1 (stereo not given) | -4.11% |
| O=C(CSCc1ccccc1Cl)NNC(=O)c1ccccc1 | -5.03% |
| O=C(Nc1ccc(Cl)cc1)c1cc2nc(C3CC3)cc(C(F)(F)F)n2n1 | 6.19% |
| O=C(N/N=C/c1ccc(O)cc1)/C(=C/c1ccc([N+](=O)[O-])cc1)NC(=O)c1ccccc1 | -6.05% |
| CC(=O)c1ccc(Cc2ncc(C(F)(F)F)cc2Cl)s1 | 25.2% |
| COc1ccccc1-c1nc(C#N)c(N2CCC(C(N)=O)CC2)o1 | 33.2% |
| COc1ccccc1NC(=O)CC(NCCN(C)C)C(=O)O (stereo not given) | 0.85% |
| O=C1CCN(C(=O)Nc2ccccc2)N1 | 11.2% |
| CC(C)OC(=O)CN1C(=O)C(=O)c2ccccc21 | -13.6% |
| C/C(=N\NS(=O)(=O)c1cccc([N+](=O)[O-])c1)c1cc2ccccc2o1 | 22% |
| CCOc1ccc(CN2CCCN(C)CC2)cc1 | -6.01% |
| CCNc1nc(NC(C)C)nc(OCCOC(=O)c2ccccc2)n1 | -7.64% |

| Compound | inhibition |
| --- | --- |
| COc1ccc(NC(=O)Cn2c(-c3ccc(OC)cc3)cn(-c3ccc(C)cc3)c2=O)cc1 | 4.16% |
| COc1ccccc1C(=O)Nc1ccc(NC(=O)c2ccco2)c(C)c1 | -21.6% |
| CCOC(=O)N1CCN(C(=O)COc2ccc(Cl)cc2C)CC1 | -13.2% |
| COc1ccc(C2CC(=O)Nc3cc(C)c(C)cc32)c(OC)c1OC (stereo not given) | 3.42% |
| CCN(CC)CCN1C(=O)C(=O)/C(=C(/O)c2cnn(-c3ccccc3)c2C)C1c1cccs1 (stereo not given) | -7.79% |
| CC(=O)c1ccc2c(ccc3ccccc32)c1 | -3.5% |
| Cc1nc2ccccc2c(-c2ccccc2)c1C(=O)c1ccccc1 | -0.63% |
| Cc1cccc(CCNS(=O)(=O)c2ccc(S(=O)(=O)NC3CCCC3)cc2)c1 | -16.4% |
| Cc1ccc(S(=O)(=O)Oc2ccc(/C=N/NC(=O)c3c(Cl)cnn3C)cc2)cc1 | 14.5% |
| Cc1csc2ncc(C(=O)N(Cc3ccccc3)c3ccccn3)c(=O)n12 | -14.3% |
| C/C(=N\NC(=O)c1ccc(C)cc1)C1C(=O)c2ccccc2C1=O | -15.6% |
| COc1cc(C(=S)N2CCOCC2)cc(OC)c1OC(=O)c1cc([N+](=O)[O-])cc([N+](=O)[O-])c1 | -2.97% |
| COC(=O)c1c(-c2cccs2)csc1NC(=O)CSc1ncnc2sc(C)c(C)c12 | -2.76% |
| O=C(Cn1cc(-c2nnnn2-c2ccc(Cl)cc2)c(=O)c2ccccc21)c1ccccc1 | 6.2% |
| COCCCn1c(SCc2cccc(OC)c2)nc2cc(OC)c(OC)cc2c1=N | -12.2% |
| Cc1nc(-c2ccccc2)sc1-c1nc(-c2ccccc2)ncc1S(=O)(=O)c1ccccc1 | -7.34% |
| CCCCCCC(=O)Nc1nc(C)c(-c2csc(Nc3cccc(OC)c3)n2)s1 | -14.7% |
| Cc1ccc(Cl)cc1NC(=O)COC(=O)C1CCCCC1 | -19.8% |
| Cc1nn(C)cc1C(=O)NNC(=S)Nc1ccc(Cl)cc1 | -11.1% |
| O=C(NC1CCCC1)C(c1ccccn1)N(C(=O)c1csnn1)C1CCCC1 (stereo not given) | -11.5% |
| COC(=O)c1sccc1NC(=O)CCC1CCCC1 | -8.56% |
| CC(C)OC(=O)c1c(NC(=O)c2ccco2)sc2c1CCCC2 | -34.8% |
| Cc1cc(C)c(S(=O)(=O)NCC2CCC(C(=O)NCc3ccc4c(c3)OCO4)CC2)c(C)c1 (stereo not given) | -7.41% |
| CC(C)(C)C(=O)Nc1ccc(C(=O)N/N=C/c2ccccc2OC(=O)c2ccc(Cl)cc2Cl)cc1 | 44.2% |
| O=C(CNS(=O)(=O)c1ccc(Br)s1)N1CCN(C(=O)c2ccco2)CC1 | -13% |
| CCC(=O)c1c[nH]c(C(=O)NCC2CCCO2)c1 (stereo not given) | 8.77% |
| Cc1ccc(OC(=O)c2ccccc2C(=O)OCC(F)(F)C(F)F)cc1 | -16.7% |
